SMILES strings stand for the structures. Calls of active or inactive are those of the source. The calls were made as follows: active = hit-call score of the fitted dose curve at least 0.9, where 1 is the maximum; inactive = score below 0.9.

Read-out in test [1]: Interleukin-8 (IL8), CXCL8 (gene 3576)
Kind of test: BSK_CASM3C_IL8: BioMAP Diversity Plus: CASM3C Assay for Interleukin-8 (IL8) Biomarker Activity (AID 2283042).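 Also: IL-8 protein level quantified by ELISA.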 As to conditions: primary human coronary artery smooth muscle cells; actives raise or lower the signal.

Read-out in test [2]: Human Leukocyte Antigen - DR isotype (HLADR), HLA-DRA (gene 3122)
Kind of test: BSK_CASM3C_HLADR: BioMAP Diversity Plus: CASM3C Assay for Human Leukocyte Antigen - DR isotype (HLADR) Biomarker Activity (AID 2283043).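 Also: cell-surface HLA-DR protein level quantified by ELISA.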 As to conditions: primary human coronary artery smooth muscle cells; actives raise or lower the signal.

Read-out in test [3]: Macrophage colony-stimulating factor (MCSF), CSF1 (gene 1435)
Kind of test: BSK_CASM3C_MCSF: BioMAP Diversity Plus: CASM3C Assay for Macrophage colony-stimulating factor (MCSF) Biomarker Activity (AID 2283044).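 Also: M-CSF protein amount quantified by ELISA after 24 h exposure.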 As to conditions: primary human coronary artery smooth muscle cells; actives raise or lower the signal.

Read-out in test [4]: Low-density lipoprotein receptor (LDLR), LDLR (gene 3949)
Kind of test: BSK_CASM3C_LDLR: BioMAP Diversity Plus: CASM3C Assay for Low-density lipoprotein receptor (LDLR) Biomarker Activity (AID 2283045).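 Also: LDLR protein level on the cell surface quantified by ELISA.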 As to conditions: primary human coronary artery smooth muscle cells; actives raise or lower the signal.

Read-out in test [5]: Monocyte Chemoattractant Protein-1 (MCP1), CCL2 (gene 6347)
The test can be described thus: BSK_CASM3C_MCP1: BioMAP Diversity Plus: CASM3C Assay for Monocyte Chemoattractant Protein-1 (MCP1) Biomarker Activity (AID 2283046).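 Also: MCP-1 level quantified by ELISA 24 h after dosing.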 Particulars: primary human coronary artery smooth muscle cells; actives raise or lower the signal.

Test [6] in a line: BSK_CASM3C_Proliferation: Cell Proliferation Assessment in the BioMAP Diversity Plus: CASM3C Assay (AID 2283047).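 Also: sulforhodamine B total protein stain as relative cell number at 560 nm; sub-confluent cells exposed 48 h before staining; fitted both ways against DMSO so gain or loss of cell number.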 Particulars: primary human coronary artery smooth muscle cells.
Read-out in test [7]: Monokine induced gamma interferon (MIG), CXCL9 (gene 4283)
Kind of test: BSK_CASM3C_MIG: BioMAP Diversity Plus: CASM3C Assay for Monokine induced gamma interferon (MIG) Biomarker Activity (AID 2283048).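 Also: MIG protein level measured by ELISA.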 As to conditions: primary human coronary artery smooth muscle cells; actives raise or lower the signal.

Read-out in test [8]: serum amyloid A (SAA), SAA1 (gene 6288)
The test can be described thus: BSK_CASM3C_SAA: BioMAP Diversity Plus: CASM3C Assay for serum amyloid A (SAA) Biomarker Activity (AID 2283049).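 Also: SAA protein level quantified by ELISA.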 As to conditions: primary human coronary artery smooth muscle cells; actives raise or lower the signal.

The nature of test [9]: BSK_CASM3C_SRB: Viability Assessment in the BioMAP Diversity Plus: CASM3C Assay (AID 2283050).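 Also: total protein by SRB staining as cytotoxicity measure in parallel cultures.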 Particulars: primary human coronary artery smooth muscle cells.
Read-out in test [10]: Thrombomodulin, THBD (gene 7056)
The test can be described thus: BSK_CASM3C_Thrombomodulin: BioMAP Diversity Plus: CASM3C Assay for Thrombomodulin Biomarker Activity (AID 2283051).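 Also: thrombomodulin protein level measured by ELISA 24 h after dosing.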 Particulars: primary human coronary artery smooth muscle cells; actives raise or lower the signal.

Read-out in test [11]: Tissue Factor, F3 (gene 2152)
The test can be described thus: BSK_CASM3C_TissueFactor: BioMAP Diversity Plus: CASM3C Assay for Tissue Factor Biomarker Activity (AID 2283052).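 Also: cell surface tissue factor protein level read by ELISA.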 As to conditions: primary human coronary artery smooth muscle cells; actives raise or lower the signal.

Read-out in test [12]: Interferon-gamma inducible Protein 10 (IP10), CXCL10 (gene 3627)
The test can be described thus: BSK_hDFCGF_IP10: BioMAP Diversity Plus: hDFCGF Assay for Interferon-gamma inducible Protein 10 (IP10) Biomarker Activity (AID 2283053). Particulars: primary human foreskin fibroblasts; actives raise or lower the signal. The procedure, abridged:
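Human foreskin fibroblast primary cells (hDFCGF system) were dosed with chemical and assayed at 24 h; IP-10 measured by ELISA. Activity fitted bidirectionally relative to DMSO negative control as baseline.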

Read-out in test [13]: Urokinase-type plasminogen activator receptor (uPAR), PLAUR (gene 5329)
The test can be described thus: BSK_CASM3C_uPAR: BioMAP Diversity Plus: CASM3C Assay for Urokinase-type plasminogen activator receptor (uPAR) Biomarker Activity (AID 2283054).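 Also: cell-surface uPAR protein level quantified by ELISA.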 As to conditions: primary human coronary artery smooth muscle cells; actives raise or lower the signal.

Read-out in test [14]: Vascular cell adhesion molecule 1 (VCAM1), VCAM1 (gene 7412)
Kind of test: BSK_CASM3C_VCAM1: BioMAP Diversity Plus: CASM3C Assay for Vascular cell adhesion molecule 1 (VCAM1) Biomarker Activity (AID 2283055).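 Also: VCAM-1 protein level quantified by ELISA on the cells.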 Particulars: primary human coronary artery smooth muscle cells; actives raise or lower the signal.

Read-out in test [15]: Collagen III, COL3A1 (gene 1281)
Kind of test: BSK_hDFCGF_CollagenIII: BioMAP Diversity Plus: hDFCGF Assay for Collagen III Biomarker Activity (AID 2283056). As to conditions: primary human foreskin fibroblasts; actives raise or lower the signal. The procedure, abridged: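 Response relative to DMSO, fitted in both directions, reflects ELISA-measured collagen III in human primary skin fibroblasts 24 h after compound addition.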

Read-out in test [16]: Epidermal growth factor receptor (EGFR), EGFR (gene 1956)
Kind of test: BSK_hDFCGF_EGFR: BioMAP Diversity Plus: hDFCGF Assay for Epidermal growth factor receptor (EGFR) Biomarker Activity (AID 2283057). Particulars: primary human foreskin fibroblasts; actives raise or lower the signal. A digest of the protocol: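 Primary human foreskin fibroblasts were exposed to compound for 24 h, after which cell-surface EGFR was quantified by ELISA. Activity was fitted bidirectionally against the DMSO negative control as baseline.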

Read-out in test [17]: Interleukin-8 (IL8), CXCL8 (gene 3576)
The test can be described thus: BSK_hDFCGF_IL8: BioMAP Diversity Plus: hDFCGF Assay for Interleukin-8 (IL8) Biomarker Activity (AID 2283058). Particulars: primary human foreskin fibroblasts; actives raise or lower the signal. The procedure, abridged:
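Fibroblast monolayers (human foreskin, hDFCGF) received test chemical for 24 h before ELISA detection of IL-8; either increases or decreases relative to DMSO count as activity.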

The nature of test [18]: BSK_hDFCGF_Proliferation: Cell Proliferation Assessment in the BioMAP Diversity Plus: hDFCGF Assay (AID 2283059).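 Also: curves fitted for both rise and fall of signal versus DMSO baseline.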 Particulars: primary human foreskin fibroblasts. The procedure, abridged:
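Steps: dose primary human dermal fibroblasts (foreskin); […] fix in 10% TCA; stain with 0.1% SRB; read 560 nm; fit gain or loss of signal against DMSO.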

Read-out in test [19]: Macrophage colony-stimulating factor (MCSF), CSF1 (gene 1435)
The test can be described thus: BSK_hDFCGF_MCSF: BioMAP Diversity Plus: hDFCGF Assay for Macrophage colony-stimulating factor (MCSF) Biomarker Activity (AID 2283060). As to conditions: primary human foreskin fibroblasts; actives raise or lower the signal. A digest of the protocol:
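fibroblasts (human foreskin, primary), 24 h post-dose; M-CSF by ELISA; bidirectional fit, DMSO = baseline.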

Test [20] can be described thus: BSK_hDFCGF_SRB: Viability Assessment in the BioMAP Diversity Plus: hDFCGF Assay (AID 2283061).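 Also: cells exposed to compound for 24 h before the read.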 As to conditions: primary human foreskin fibroblasts. The procedure, abridged: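 SRB-based viability read on primary human skin fibroblasts at 24 h: TCA fixation, 0.1% dye, 560 nm. Gain or loss of signal is fitted against the DMSO negative control.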

With `Cc1cn([C@H]2C=C[C@@H](CO)O2)c(=O)[nH]c1=O`, the result in test [1], in test [2], in test [3], in test [4], in test [5] and in [6] was inactive. Moreover, the result in test [7], in [8], in test [9], in test [10], in test [11] and in [12] was inactive. Moreover, the outcome in [13], in test [14], in [15], in test [16], in test [17] and in [18] was inactive. The result in test [19] and in test [20] was inactive.

A word on the AC50: it is the midpoint of the concentration-response curve, whichever way the signal moves. Turning to `C#CC(O)C(CC)CCCC` (stereo not given), the result in test [1], in [2], in test [3], in test [4], in test [5] and in test [7] was inactive. Besides, the result in test [8], in [9], in test [10], in test [11], in [12] and in [13] was inactive. The outcome in test [14], in test [15], in test [16], in test [17], in [18] and in [19] was inactive. Further, in [20], the outcome was inactive. Also, in test [6], the AC50 is 37 µM (active).

Take `Nc1nc(Cl)nc2c1ncn2[C@H]1C[C@H](O)[C@@H](CO)O1`: the result in test [1], in test [2], in [3], in test [4], in test [5] and in test [7] was inactive. In addition, the outcome in [8], in [9], in test [10], in test [11], in test [12] and in test [13] was inactive. Also, the outcome in [14], in [15], in test [16], in test [17] and in test [20] was inactive. The AC50 in test [6] is 0.54 µM (active); in test [18] it was 0.147 µM (active); in [19], 1.01 µM (active).

Regarding `CCCCC(CC)COC(=O)CCCCCCCC(=O)OCC(CC)CCCC` (stereo not given), the result in test [1], in test [2], in test [3], in [4], in test [5] and in [6] was inactive. Further, the outcome in test [7], in test [8], in [9], in test [10], in [11] and in [12] was inactive. The result in test [13], in test [14], in test [15], in test [16], in test [17] and in test [18] was inactive. Further, the result in test [19] and in test [20] was inactive.

On to `Cc1occc(=O)c1O`, for which the outcome in test [1], in test [2], in test [3], in test [4], in test [5] and in [6] was inactive. Further, the outcome in test [7], in test [8], in test [9], in test [10], in [11] and in test [12] was inactive. Moreover, the outcome in test [13], in [14], in test [15], in [16], in [17] and in test [18] was inactive. Further, the result in test [19] and in test [20] was inactive.

For the compound `CSc1ccc(Oc2ccc(S(N)(=O)=O)cc2CN(C)C)cc1C`, the outcome in [1], in [2], in [3], in [4], in test [5] and in test [7] was inactive. Besides, the outcome in test [8], in [9], in test [10], in [11], in [12] and in test [13] was inactive. For the same compound, the outcome in test [14], in [15], in [16], in test [17], in test [19] and in test [20] was inactive. The AC50 in [6] and in test [18] was 20 µM (active) in each case.

In the case of `CCCCCCCCCCCCCCOS(=O)(=O)O`, the outcome in test [1], in test [2], in [3], in [4], in test [5] and in test [6] was inactive. Moreover, the result in test [7], in [8], in test [9], in [10], in [11] and in test [13] was inactive. Moreover, in [14], the outcome was inactive. Moreover, the AC50 in [12] is 8.52 µM (active); in test [15] it was 7.78 µM (active); in [16] it was 12.2 µM (active); in test [17], 12.4 µM (active); in test [18], 5.36 µM (active); in test [19], 9.53 µM (active). Further, the AC50 in [20] is 10.1 µM (active).

These data come from PubChem BioAssay (EPA / NIEHS).
